Experiment [1] concerns the target Transcriptional activator Myb (Homo sapiens) (UniProt P10242). Description: ATG_Myb_CIS: Attagene CIS-FACTORIAL HepG2 Assay for human Myeloblastosis (Myb) Proto-Oncogene Transcription Factor (AID 2282986). The following applies: HepG2 Attagene CIS-FACTORIAL Myb reporter transcription; actives raise or lower the signal. The method in brief:
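HepG2, transient MRTU transfection (cis-element promoters, endogenous TF activity), 24 h compound exposure. Readout: reporter mRNA via RT-PCR, 6-FAM labeling, HpaI digest, capillary electrophoresis. Gain/loss fit vs DMSO.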

The target of experiment [2] is Nuclear respiratory factor 1 (Homo sapiens) (UniProt Q16656). The experiment is described as follows: ATG_NRF1_CIS: Attagene CIS-FACTORIAL HepG2 Assay for human Nuclear Respiratory Factor 1 (NRF1) Orphan Gene (AID 2282987). The following applies: HepG2 NRF1 cis-element reporter, Attagene multiplex; actives raise or lower the signal. In outline: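 Endogenous NRF1-driven reporter transcription measured in transiently transfected human HepG2 liver cells. Readout: reporter mRNA by RT-PCR and capillary electrophoresis with fluorescence detection, 24 h post-dosing. Gain or loss of signal fitted relative to DMSO baseline.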

Experiment [3] in a line: ATG_NFI_CIS: Attagene CIS-FACTORIAL HepG2 Assay for human Nuclear Factor I (NFI) (AID 2282989). The settings on record: HepG2 cis-regulatory reporter, NFI response element transcription; actives raise or lower the signal. In outline: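 HepG2 cells transiently transfected with cis-element-driven multiplexed reporter transcription units, dosed for 24 h. Reporter mRNA quantified by RT-PCR, fluorescent labelling, HpaI digestion and capillary electrophoresis; bidirectional fit versus DMSO baseline.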

Experiment [4] deals with Myc proto-oncogene protein (Homo sapiens) (UniProt P01106). Description: ATG_Myc_CIS: Attagene CIS-FACTORIAL HepG2 Assay for human Myelocytomatosis (Myc) Proto-Oncogene Transcription Factor (AID 2282990). The settings on record: HepG2, Attagene cis-reporter transcription factor activity; actives raise or lower the signal. In outline: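 After 24 h chemical treatment of HepG2 cells carrying multiplexed cis-regulated reporter constructs, reporter transcripts quantified by RT-PCR and capillary electrophoresis of fluorescent fragments. Gain or loss fitted against DMSO baseline.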

Experiment [5] is described as follows: ATG_NF_kB_CIS: Attagene CIS-FACTORIAL HepG2 Assay for human Nuclear Factor Kappa B (NF-kB) (AID 2282991). The following applies: HepG2 Attagene cis-factorial NF-kB reporter mRNA; actives raise or lower the signal. The method in brief: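 Read-out: reporter transcript levels quantified by RT-PCR plus capillary electrophoresis of 6-FAM-labelled, HpaI-cut fragments. Transfected HepG2 cells, 24 h compound exposure, endogenous NF-kB-driven cis element; gain or loss scored versus DMSO.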

The nature of experiment [6]: ATG_NRF2_ARE_CIS: Attagene CIS-FACTORIAL HepG2 Assay for human Nuclear Factor Erythroid 2 Related Factor 2 (NFR2) response to Antioxidant Response Elements (ARE) (AID 2282992). The settings on record: HepG2 Attagene ARE/NRF2 reporter, transcription factor activity; actives raise or lower the signal. In outline: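 HepG2 cells transiently transfected with multiplexed cis-element reporter constructs, 24 h after chemical dosing; reporter mRNA quantified by RT-PCR, fluorescent primer extension, HpaI digestion and capillary electrophoresis. Bidirectional fit relative to DMSO.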

A short description of experiment [7]: ATG_Oct_MLP_CIS: Attagene CIS-FACTORIAL HepG2 Assay for human Octamer-Binding Transcription Factor (Oct) (AID 2282993). The settings on record: HepG2 Attagene cis-factorial Oct reporter, mRNA; actives raise or lower the signal. The method in brief: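 HepG2 cells transiently transfected with cis-promoter-driven multiplexed reporter transcription units, dosed for 24 h. Reporter mRNA quantified by RT-PCR, fluorescent labelling, HpaI digestion and capillary electrophoresis; bidirectional fits versus DMSO baseline.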

A short description of experiment [8]: BSK_3C_TissueFactor: BioMAP Diversity Plus: 3C Assay for Tissue Factor Biomarker Activity (AID 2282997). The following applies: BioMAP 3C HUVEC, tissue factor biomarker readout; actives raise or lower the signal. The method in brief:
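Primary human umbilical vein endothelial cells in the 3C system were exposed to test chemical for 24 h, then Tissue Factor measured by ELISA. Activity was fitted bidirectionally against DMSO as negative control and baseline.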

Experiment [9] can be described thus: BSK_3C_uPAR: BioMAP Diversity Plus: 3C Assay for Urokinase-type plasminogen activator receptor (uPAR) Biomarker Activity (AID 2282998). The following applies: BioMAP 3C HUVEC, uPAR biomarker ELISA; actives raise or lower the signal. In outline: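 Human umbilical vein endothelial primary cells were exposed to test chemical for 24 h. Cell-surface uPAR was then quantified by ELISA, and responses were fitted bidirectionally against DMSO as negative control and baseline.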
Background: ELISA stands for enzyme-linked immunosorbent assay.

Experiment [10] can be described thus: BSK_3C_VCAM1: BioMAP Diversity Plus: 3C Assay for Vascular cell adhesion molecule 1 (VCAM1) Biomarker Activity (AID 2282999). The settings on record: BioMAP 3C HUVEC, VCAM1 ELISA, cytokine-stimulated; actives raise or lower the signal. In outline:
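Endothelial cells from human umbilical vein are treated with test chemical. At 24 h, VCAM-1 is measured by ELISA, and responses in either direction are fitted relative to DMSO.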

A short description of experiment [11]: BSK_4H_Eotaxin3: BioMAP Diversity Plus: 4H Assay for Eotaxin 3 Biomarker Activity (AID 2283000).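 Further: CCL26 protein level quantified by ELISA in parallel with SRB cytotoxicity check.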 The settings on record: primary human endothelial cells (HUVEC); actives raise or lower the signal. In outline: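 HUVEC, 24 h post-dose, ELISA for Eotaxin-3/CCL26. Gain or loss of signal fitted bidirectionally vs DMSO baseline.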
For experiment [12], the target named is human Peroxisome Proliferator-activated Receptor alpha (PPARa), PPARA (gene 5465) (UniProt Q07869). The experiment is described as follows: ATG_PPARa_TRANS: Attagene TRANS-FACTORIAL HepG2 Assay for human Peroxisome Proliferator-activated Receptor alpha (PPARa) (AID 2283001; active means hit-call score of the fitted dose curve at least 0.9, where 1 is the maximum). In outline:
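Reporter transcripts from GAL4-UAS units in transfected HepG2 were quantified 24 h after dosing. Detection used reverse transcription, PCR, fluorescent primer extension and capillary electrophoresis, with DMSO as baseline.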

Read-out in experiment [13]: Intercellular Adhesion Molecule 1 (ICAM1), ICAM1 (gene 3383)
Description: BSK_3C_ICAM1: BioMAP Diversity Plus: 3C Assay for Intercellular Adhesion Molecule 1 (ICAM1) Biomarker Activity (AID 2283003). The following applies: primary human endothelial cells (HUVEC); actives raise or lower the signal. The method in brief:
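Human vascular endothelial primary cells, 3C conditions, 24 h treatment. ICAM-1 by ELISA.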

Experiment [14] is described as follows: BSK_3C_Proliferation: Cell Proliferation Assessment in the BioMAP Diversity Plus: 3C Assay (AID 2283006). The following applies: primary human endothelial cells (HUVEC). The method in brief:
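Proliferation of human vascular endothelial primary cells after 48 h dosing, quantified as SRB-stained protein at 560 nm relative to DMSO.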

Experiment [15] addresses Nuclear receptor subfamily 1 group I member 2 (Homo sapiens) (UniProt O75469). The experiment is described as follows: ATG_PXR_TRANS: Attagene TRANS-FACTORIAL HepG2 Assay for human Pregnane X Receptor (PXR) (AID 2283008; active means hit-call score of the fitted dose curve at least 0.9, where 1 is the maximum). In outline: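 HepG2 cells transiently transfected with GAL4-UAS reporter units and PXR-Gal4 chimera, exposed 24 h. Reporter mRNA quantified by RT-PCR, fluorescent labelling, HpaI digestion and capillary electrophoresis; gain of signal vs DMSO.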

The target in experiment [16] is human Peroxisome Proliferator-activated Receptor delta (PPARd), PPARD (gene 5467) (UniProt Q03181). Description: ATG_PPARd_TRANS: Attagene TRANS-FACTORIAL HepG2 Assay for human Peroxisome Proliferator-activated Receptor delta (PPARd) (AID 2283002; active means hit-call score of the fitted dose curve at least 0.9, where 1 is the maximum). The method in brief: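 Read-out is induced reporter mRNA, quantified by RT-PCR with fluorescent labelling and capillary electrophoresis after 24 h dosing. Cells are HepG2 transiently carrying multiple GAL4-UAS reporter units driven by exogenous NR-GAL4 chimeras; DMSO serves as baseline.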

Experiment [17] has as its target human Retinoic Acid Receptor beta (RARb), RARB (gene 5915) (UniProt P10826). Description: ATG_RARb_TRANS: Attagene TRANS-FACTORIAL HepG2 Assay for human Retinoic Acid Receptor beta (AID 2283004; active means hit-call score of the fitted dose curve at least 0.9, where 1 is the maximum). The method in brief: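 HepG2 cells transiently transfected with multiplexed GAL4-UAS reporter units expressing chimeric NR–Gal4 fusions; 24 h compound exposure. Reporter mRNA quantified by RT-PCR, 6-FAM labelling, HpaI digestion and capillary electrophoresis; gain-of-signal fitted against DMSO baseline.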

Experiment [18] deals with Retinoic acid receptor alpha (Homo sapiens) (UniProt P10276). Description: ATG_RARa_TRANS: Attagene TRANS-FACTORIAL HepG2 Assay for human Retinoic Acid Receptor alpha (RARa) (AID 2283005; active means hit-call score of the fitted dose curve at least 0.9, where 1 is the maximum). In outline:
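Reporter transcripts, measured by RT-PCR with fluorescent labeling and capillary electrophoresis after 24 h dosing, reflect activity of an exogenous human RARa–GAL4 fusion in transiently transfected HepG2. Fitted for increase relative to DMSO.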

Experiment [19] addresses Peroxisome proliferator-activated receptor gamma (Homo sapiens) (UniProt P37231). The experiment is described as follows: ATG_PPARg_TRANS: Attagene TRANS-FACTORIAL HepG2 Assay for human Peroxisome Proliferator-activated Receptor-gamma (PPARg) (AID 2283007; active means hit-call score of the fitted dose curve at least 0.9, where 1 is the maximum). The method in brief: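 Read-out: reporter mRNA induction, detected by fluorescence after RT-PCR and capillary electrophoresis. Transiently transfected human HepG2 liver cells carrying a chimeric NR-Gal4 construct were dosed for 24 h; activity was fitted upward relative to DMSO.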

Experimental findings from PubChem BioAssay (EPA / NIEHS) are described below.

Results filed as inconclusive are left out. Activity calls are given as the source filed them. How the source made its calls, unless noted: active means hit-call score of the fitted dose curve at least 0.9, where 1 is the maximum; inactive means score below 0.9.

Nuclear receptor subfamily 1 group I member 2 (Homo sapiens), sequence (O75469 whole entry, looked up, the tested form may be a part): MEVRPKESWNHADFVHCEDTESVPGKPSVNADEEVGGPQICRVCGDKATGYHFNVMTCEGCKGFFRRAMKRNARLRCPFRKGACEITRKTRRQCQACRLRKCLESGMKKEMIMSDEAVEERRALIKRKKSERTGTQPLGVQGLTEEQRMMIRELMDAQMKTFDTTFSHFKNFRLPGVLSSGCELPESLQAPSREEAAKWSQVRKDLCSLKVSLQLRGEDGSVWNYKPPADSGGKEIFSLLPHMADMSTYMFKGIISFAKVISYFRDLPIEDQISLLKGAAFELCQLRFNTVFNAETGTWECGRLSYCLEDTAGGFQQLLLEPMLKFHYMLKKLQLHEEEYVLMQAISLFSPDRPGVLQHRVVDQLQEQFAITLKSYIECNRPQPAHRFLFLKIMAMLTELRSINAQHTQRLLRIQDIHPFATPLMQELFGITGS
Nuclear respiratory factor 1 (Homo sapiens), sequence (Q16656 whole entry, looked up): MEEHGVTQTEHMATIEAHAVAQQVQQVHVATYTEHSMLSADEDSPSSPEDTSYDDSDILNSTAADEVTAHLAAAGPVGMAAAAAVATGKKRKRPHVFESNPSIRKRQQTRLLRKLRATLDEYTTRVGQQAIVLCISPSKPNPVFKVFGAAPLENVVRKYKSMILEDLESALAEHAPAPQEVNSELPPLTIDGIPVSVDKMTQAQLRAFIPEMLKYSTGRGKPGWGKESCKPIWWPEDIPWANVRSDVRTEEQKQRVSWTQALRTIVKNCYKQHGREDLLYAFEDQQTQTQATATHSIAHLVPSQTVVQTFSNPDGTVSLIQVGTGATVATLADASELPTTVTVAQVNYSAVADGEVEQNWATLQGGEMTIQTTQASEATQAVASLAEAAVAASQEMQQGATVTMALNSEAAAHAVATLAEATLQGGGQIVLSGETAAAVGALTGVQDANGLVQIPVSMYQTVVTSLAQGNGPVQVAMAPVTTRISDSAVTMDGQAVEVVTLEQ
human Peroxisome Proliferator-activated Receptor delta (PPARd), PPARD (gene 5467), sequence (Q03181 whole entry, looked up, the tested form may be a part): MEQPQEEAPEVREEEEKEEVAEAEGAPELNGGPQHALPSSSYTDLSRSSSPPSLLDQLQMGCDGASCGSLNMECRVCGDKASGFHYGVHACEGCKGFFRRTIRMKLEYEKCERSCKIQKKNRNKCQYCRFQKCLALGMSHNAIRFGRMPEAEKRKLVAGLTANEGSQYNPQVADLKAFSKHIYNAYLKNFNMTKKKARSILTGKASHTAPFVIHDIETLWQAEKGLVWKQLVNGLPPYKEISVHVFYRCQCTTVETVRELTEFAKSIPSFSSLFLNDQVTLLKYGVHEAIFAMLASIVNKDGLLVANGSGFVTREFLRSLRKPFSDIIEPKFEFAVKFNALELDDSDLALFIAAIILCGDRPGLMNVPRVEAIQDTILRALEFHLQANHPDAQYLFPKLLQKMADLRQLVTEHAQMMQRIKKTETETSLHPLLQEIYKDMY
Myc proto-oncogene protein (Homo sapiens), sequence (P01106 whole entry, looked up, the tested form may be a part): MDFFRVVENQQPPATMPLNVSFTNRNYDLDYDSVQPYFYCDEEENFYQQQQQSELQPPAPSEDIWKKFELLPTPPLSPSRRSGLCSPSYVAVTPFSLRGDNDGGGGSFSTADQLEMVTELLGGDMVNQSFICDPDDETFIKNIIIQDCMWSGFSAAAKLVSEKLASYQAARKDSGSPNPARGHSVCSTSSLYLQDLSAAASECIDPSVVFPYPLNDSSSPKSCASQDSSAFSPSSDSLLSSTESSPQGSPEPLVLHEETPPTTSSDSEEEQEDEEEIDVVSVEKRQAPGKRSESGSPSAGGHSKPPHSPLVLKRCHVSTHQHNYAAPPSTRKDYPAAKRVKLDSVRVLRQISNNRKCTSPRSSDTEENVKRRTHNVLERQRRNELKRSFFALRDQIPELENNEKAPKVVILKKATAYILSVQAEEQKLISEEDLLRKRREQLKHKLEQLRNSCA
Peroxisome proliferator-activated receptor gamma (Homo sapiens), sequence (P37231 whole entry, looked up, the tested form may be a part): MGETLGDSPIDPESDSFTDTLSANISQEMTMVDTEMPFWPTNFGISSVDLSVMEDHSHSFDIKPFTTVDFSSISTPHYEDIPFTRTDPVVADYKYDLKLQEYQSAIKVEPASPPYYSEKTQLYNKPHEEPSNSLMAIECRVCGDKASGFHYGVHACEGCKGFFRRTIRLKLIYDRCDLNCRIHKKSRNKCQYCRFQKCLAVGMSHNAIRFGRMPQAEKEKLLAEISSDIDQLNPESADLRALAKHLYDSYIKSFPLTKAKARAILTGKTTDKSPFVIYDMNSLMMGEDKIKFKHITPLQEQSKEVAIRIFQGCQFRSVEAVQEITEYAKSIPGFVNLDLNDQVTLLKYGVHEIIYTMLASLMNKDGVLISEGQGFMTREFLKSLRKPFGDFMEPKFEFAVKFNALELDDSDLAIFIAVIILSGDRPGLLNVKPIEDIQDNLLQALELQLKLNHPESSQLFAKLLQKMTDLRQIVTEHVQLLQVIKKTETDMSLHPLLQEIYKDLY
Transcriptional activator Myb (Homo sapiens), sequence (P10242 whole entry, looked up): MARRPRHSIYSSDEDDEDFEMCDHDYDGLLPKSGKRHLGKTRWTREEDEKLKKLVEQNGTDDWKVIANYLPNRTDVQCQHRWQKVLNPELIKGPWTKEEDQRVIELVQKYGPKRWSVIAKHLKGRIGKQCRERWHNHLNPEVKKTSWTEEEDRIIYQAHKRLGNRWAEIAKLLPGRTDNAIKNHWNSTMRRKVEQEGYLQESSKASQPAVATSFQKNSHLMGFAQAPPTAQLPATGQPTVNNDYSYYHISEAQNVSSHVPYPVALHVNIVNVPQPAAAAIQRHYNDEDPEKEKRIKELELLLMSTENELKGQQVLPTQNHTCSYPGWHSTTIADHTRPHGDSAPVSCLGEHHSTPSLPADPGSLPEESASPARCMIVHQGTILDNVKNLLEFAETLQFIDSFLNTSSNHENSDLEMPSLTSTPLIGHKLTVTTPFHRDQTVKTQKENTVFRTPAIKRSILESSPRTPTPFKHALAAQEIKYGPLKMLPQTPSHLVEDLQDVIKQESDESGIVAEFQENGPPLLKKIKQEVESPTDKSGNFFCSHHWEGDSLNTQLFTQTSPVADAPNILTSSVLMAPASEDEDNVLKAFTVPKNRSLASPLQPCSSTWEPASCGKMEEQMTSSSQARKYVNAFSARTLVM
Retinoic acid receptor alpha (Homo sapiens), sequence (P10276 whole entry, looked up, the tested form may be a part): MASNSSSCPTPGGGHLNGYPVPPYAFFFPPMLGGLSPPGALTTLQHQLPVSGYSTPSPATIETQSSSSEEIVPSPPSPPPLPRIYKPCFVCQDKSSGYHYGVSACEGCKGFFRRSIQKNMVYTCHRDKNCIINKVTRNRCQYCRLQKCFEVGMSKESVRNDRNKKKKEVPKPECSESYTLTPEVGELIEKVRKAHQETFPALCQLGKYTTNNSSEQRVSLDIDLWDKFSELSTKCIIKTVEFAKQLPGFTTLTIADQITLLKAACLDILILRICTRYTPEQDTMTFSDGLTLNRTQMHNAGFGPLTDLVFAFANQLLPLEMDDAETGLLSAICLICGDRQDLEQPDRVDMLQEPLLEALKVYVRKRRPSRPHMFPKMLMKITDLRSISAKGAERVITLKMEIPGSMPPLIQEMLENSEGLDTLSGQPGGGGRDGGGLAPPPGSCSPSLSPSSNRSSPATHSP
human Retinoic Acid Receptor beta (RARb), RARB (gene 5915), sequence (P10826 whole entry, looked up, the tested form may be a part): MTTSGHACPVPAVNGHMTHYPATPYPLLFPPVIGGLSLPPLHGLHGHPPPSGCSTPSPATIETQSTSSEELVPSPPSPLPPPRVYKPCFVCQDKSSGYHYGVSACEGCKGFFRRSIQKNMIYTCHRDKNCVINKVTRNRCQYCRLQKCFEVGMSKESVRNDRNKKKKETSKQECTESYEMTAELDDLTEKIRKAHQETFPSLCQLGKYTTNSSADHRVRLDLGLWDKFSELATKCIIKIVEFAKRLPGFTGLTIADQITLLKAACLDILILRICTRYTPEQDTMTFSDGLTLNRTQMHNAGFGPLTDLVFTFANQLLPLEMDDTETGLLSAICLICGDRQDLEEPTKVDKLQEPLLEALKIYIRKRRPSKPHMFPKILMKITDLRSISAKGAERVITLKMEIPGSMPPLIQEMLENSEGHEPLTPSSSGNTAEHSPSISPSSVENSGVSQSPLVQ
human Peroxisome Proliferator-activated Receptor alpha (PPARa), PPARA (gene 5465), sequence (Q07869 whole entry, looked up, the tested form may be a part): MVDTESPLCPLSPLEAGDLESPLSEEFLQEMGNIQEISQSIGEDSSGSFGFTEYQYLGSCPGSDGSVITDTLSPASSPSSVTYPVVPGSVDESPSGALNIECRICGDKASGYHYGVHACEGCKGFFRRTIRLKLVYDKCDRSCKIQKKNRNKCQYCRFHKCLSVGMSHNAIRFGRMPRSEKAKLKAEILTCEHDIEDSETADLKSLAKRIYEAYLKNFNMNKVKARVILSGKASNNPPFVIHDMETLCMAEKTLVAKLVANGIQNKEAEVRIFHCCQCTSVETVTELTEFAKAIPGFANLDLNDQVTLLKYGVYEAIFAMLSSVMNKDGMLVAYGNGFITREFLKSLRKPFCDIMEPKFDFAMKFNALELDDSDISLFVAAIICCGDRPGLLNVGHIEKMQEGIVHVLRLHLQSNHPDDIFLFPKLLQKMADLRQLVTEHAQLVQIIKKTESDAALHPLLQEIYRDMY

Consider `CCN(CC)c1ccccc1`, for which the result in experiment [1], in experiment [2], in experiment [3], in [4], in [5] and in experiment [6] was inactive. The call in experiment [7], in experiment [8], in experiment [9], in experiment [10], in [11] and in [12] was inactive. In addition, the result in experiment [13], in [14] and in [15] was inactive.

For `CCNc1nc(Cl)nc(NC(C)(C)C)n1`, the call in [1], in experiment [2], in experiment [3], in [4], in experiment [5] and in experiment [6] was inactive. Further, the call in [7], in [8], in experiment [9], in experiment [10], in [11] and in experiment [16] was inactive. Also, the result in experiment [13], in experiment [17], in experiment [18], in experiment [14] and in [19] was inactive.

In the case of `CC(Cl)CN(C)C` (stereo unspecified), the compound was classed as inactive in [1], in experiment [2], in experiment [3], in [4], in experiment [5] and in experiment [7]. In addition, the outcome in [8], in [9], in experiment [10], in [11], in experiment [16] and in experiment [13] was inactive. Also, the result in [14] was inactive. The AC50 (as a rule, the midpoint of the concentration-response curve, whichever way the signal moves) in [6] was 28.4 µM (active).

Turning to `CO/N=C(/C(=O)OC)c1ccccc1COc1ccccc1C`, the compound was called inactive in [1], in experiment [2], in experiment [3], in [4], in experiment [5] and in [16]. The outcome in experiment [17] and in experiment [18] was inactive. Moreover, the half-maximal activity concentration (AC50) in experiment [6] is 3.96 µM (active); in [7], 21.9 µM (active).

As for `CCOP(=S)(NC(C)C)Oc1ccccc1C(=O)OC(C)C` (stereo unspecified), the compound was classed as inactive in [1], in [2], in experiment [3], in experiment [4], in experiment [6] and in [7]. The outcome in [8], in experiment [9], in experiment [10], in [11], in [16] and in experiment [13] was inactive. In experiment [14], the result was inactive. Moreover, the concentration at half-maximal activity (AC50) is 8.99 µM (active) in experiment [19] and 0.599 µM (active) in [15].

For `CCOP(=S)(OCC)SCSCC`, the result in [1], in experiment [2], in experiment [3], in [4], in [5] and in experiment [7] was inactive. Besides, the result in experiment [8], in experiment [9], in experiment [10], in experiment [11], in experiment [13] and in experiment [14] was inactive. For the same compound, the outcome in experiment [19] was inactive. For the same compound, the figures for the AC50 in experiment [6] and in experiment [15] were 73 µM (active) and 9.51 µM (active), respectively.
